Experimental data reported in PubChem BioAssay (NCI).
The panel holds about 83,000 compounds, 20% with a hit somewhere; the sample as a whole holds those more often.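 Single-dose data. Exposure time 48 hours. Values below 10 considered active.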 The source made the active and inactive calls.

Tests used:
Experiment in all cases: NCI-60 one-dose screen, 48 h (100 = growth as untreated, 0 = no growth, -100 = all killed)
Settings in all cases: 10 µM unless noted
[1] = test system: NCI-H23 lung
[2] = test system: NCI-H226 lung
[3] = test system: NCI-H322M lung
[4] = test system: HOP-62 NSCLC
[5] = test system: NCI-H460 lung
[6] = test system: HOP-92 NSCLC
[7] = test system: NCI-H522 lung
[8] = test system: A549/ATCC NSCLC
[9] = test system: 786-0 renal
[10] = test system: COLO 205 colon

Measured: growth

O=C(NCc1ccc(Cn2c(=O)sn(-c3ccccc3)c2=O)cc1)OCc1ccc2cccc(O)c2n1
inactive: [2] 35.6% | [3] 67.4% | [5] 27.2%
active: [1] -67.4% | [4] -58.2% | [6] -65.3% | [7] -53.5% | [8] -27.3% | [9] -87.7% | [10] -57.4%

CC(O)Cc1c[nH]c(=O)[nH]c1=O (stereo not given)
inactive: [1] 102% | [2] 109% | [3] 132% | [5] 103% | [6] 111% | [7] 110% | [8] 93.7% | [9] 109%
active: [4] -56.4% | [10] -66.5%

COc1ccc(-c2nc(SCC(=O)Nc3nc4ccc(C)cc4s3)[nH]c(=O)c2C#N)cc1OC
inactive: [1] 103% | [2] 83.6% | [3] 101% | [4] 74.8% | [5] 100% | [6] 102% | [7] 105% | [8] 105% | [9] 105% | [10] 115%

C=C1C(=O)O[C@H]2[C@H]1CC/C(COC(=O)C(=O)c1c[nH]c3ccc(Cl)cc13)=C\CC[C@@]1(C)O[C@@H]21
active: [1] -55.7% | [2] -73% | [3] -76.2% | [4] -53.1% | [5] -72.9% | [6] -92.8% | [7] -48.4% | [8] -82.2% | [9] -99.1% | [10] -51.9%

COc1ccc2c(c1)C(C)Cc1c(ncnc1-n1cnc3cc(C)ccc31)N2C (stereo not given)
inactive: [1] 30.4% | [2] 60% | [3] 48.6% | [4] 28.4% | [7] 11.7% | [8] 13.6% | [9] 12.3%
active: [5] 3.98% | [6] -2.48% | [10] -46.9%

CCOC(=O)CC[C@H](NC(=O)c1ccc(N(C)Cc2cnc3nc(N)nc(N)c3n2)c2ccccc12)C(=O)OCC
inactive: [1] 25.5% | [2] 72.6% | [3] 46.3% | [4] 29.4% | [5] 13.8% | [6] 51.7% | [7] 22.4% | [9] 27.5% | [10] 36.9%
active: [8] 9.28%

COc1ccc(C2[C@@H](c3ccccc3)C(=O)N2c2cc(OC)c(OC)c(OC)c2)cc1F (stereo not given in full)
inactive: [1] 25.3% | [2] 66.6% | [3] 38.2% | [4] 19.1% | [6] 28.1% | [9] 13.9%
active: [5] 5.92% | [7] -34.2% | [8] 8.88% | [10] -48.2%

CC(C)C1C2=C(NCCN1C(=O)c1ccncc1)C(C)(C)N(Cc1ccccc1)C2=O (stereo not given)
inactive: [1] 99.6% | [2] 107% | [3] 110% | [4] 103% | [5] 116% | [6] 103% | [7] 80.9% | [8] 95.2% | [9] 105% | [10] 109%

O=c1c2ccccc2n(C[C@H]2CO2)c2ccccc12
inactive: [2] 51.4% | [3] 20%
active: [1] -58.2% | [4] -12.8% | [5] -40.5% | [6] -3.5% | [7] -37.5% | [8] -37.2% | [9] -14.1% | [10] 2.46%

CCOC(=O)c1cn2ncnc(Oc3ccc(NC(=O)NC4CC4)c(Cl)c3)c2c1C
inactive: [1] 84.6% | [2] 71.4% | [3] 101% | [4] 90.9% | [5] 102% | [6] 109% | [7] 75.9% | [8] 99.2% | [9] 93.5% | [10] 108%

CS(=O)(=O)Nc1cc(-c2ccc3ncnc(Nc4ccc5c(cnn5Cc5ccccc5F)c4)c3c2)cnc1Cl
inactive: [1] 41.8% | [2] 66.7% | [3] 62% | [4] 40.3% | [5] 59.4% | [7] 34.3% | [8] 71.3% | [9] 53.1% | [10] 59.4%
active: [6] -21.4%

CCN(CC)CCCC(Cc1ccccc1)Nc1c2ccc(Cl)cc2nc2ccc(OC)cc12 (stereo not given)
active: [3] 9.3% | [6] -4.73% | [7] 1.88% | [9] -22.6% | [10] -42.3%
inactive: [1] 67.1% | [2] 84.4% | [4] 67.3% | [5] 28.6% | [8] 39.3%

CC1(C)N=C(N)N=C(N)N1c1ccc(S(=O)(=O)Nc2nccs2)cc1
inactive: [1] 101% | [2] 101% | [3] 104% | [4] 95.8% | [5] 104% | [6] 87.2% | [7] 91.1% | [8] 96.1% | [9] 99.5% | [10] 105%

COc1ccc(/C=C2\c3cc(OC)c(OC)c(OC)c3CC[C@@H]2O)cc1F
active: [7] -32.5% | [10] 2.26%
inactive: [1] 37.3% | [2] 58.1% | [3] 66.3% | [4] 32.6% | [5] 13.8% | [6] 38.2% | [8] 16.7% | [9] 34.7%

C=C1C(=O)O[C@@H]2C3C(=C(C)CC[C@@H]12)CC1O[C@]13C (stereo not given in full)
inactive: [1] 82.9% [6.75 µM] | [2] 88.2% [6.75 µM] | [3] 95.8% [6.75 µM] | [4] 94.1% [6.75 µM] | [5] 101% [6.75 µM] | [6] 102% [6.75 µM] | [8] 90.1% [6.75 µM] | [9] 83.1% [6.75 µM] | [10] 87% [6.75 µM]
active: [7] -52.3% [6.75 µM]

O=C(/C=C/c1ccccc1Cl)c1cccc(OCCCCOc2cccc(C(=O)/C=C/c3ccccc3Cl)c2)c1
inactive: [1] 96.5% | [2] 90.3% | [3] 99.9% | [4] 103% | [5] 99.6% | [6] 94.4% | [7] 97.1% | [8] 95.3% | [9] 103% | [10] 107%

CC(=O)c1sc(-c2ccc(F)cc2)cc1O
inactive: [1] 96.4% | [2] 103% | [3] 98.3% | [4] 111% | [5] 108% | [6] 102% | [7] 99.2% | [8] 97.2% | [9] 96.7% | [10] 116%

Cc1nc2ccccc2c(/C=C/c2ccc(F)cc2)c1C(=O)/C=C/c1ccccc1
inactive: [1] 20.7% | [2] 50.6% | [3] 37.7% | [6] 50.6% | [8] 25% | [9] 24.1% | [10] 10.5%
active: [4] -4.45% | [5] -41.9% | [7] 5.78%

C=C1C(=O)O[C@H]2[C@H]1CC/C(CNC(=O)Cc1c[nH]c3ccccc13)=C\CC[C@@]1(C)O[C@@H]21
inactive: [1] 30% | [3] 82.2% | [4] 53.8% | [5] 29.6% | [6] 45.1% | [8] 62%
active: [2] -45.8% | [7] -79.4% | [9] -36.4% | [10] -74.9%

COc1ccc2cc(C(=O)N3CCC([C@@H](C)C(=O)NCc4ccc5c(c4)OCO5)CC3)[nH]c2c1
active: [2] -5.97% [50 µM] | [4] -1.78% [50 µM] | [6] -17.6% [50 µM] | [7] -6.66% [50 µM] | [9] -10.5% [50 µM]
inactive: [1] 26.3% [50 µM] | [3] 86.7% [50 µM] | [5] 41.9% [50 µM] | [8] 53.7% [50 µM] | [10] 88.5% [50 µM]

CCN(CC)CCOc1ccc(C(=O)/C=C\c2ccc(Cl)cc2Cl)cc1
inactive: [1] 58.3% | [2] 53.5% | [3] 63.9% | [4] 57.2% | [5] 61.3% | [6] 24.5% | [7] 44% | [8] 21.7% | [9] 35.9%
active: [10] -53.5%

COc1ccc(-c2cc(-c3cn(-c4cccc(Cl)c4)nc3-c3ccc(OC)cc3)on2)cc1
inactive: [1] 95.3% | [2] 89.9% | [3] 86.9% | [4] 107% | [5] 98.6% | [6] 104% | [7] 74.8% | [8] 83% | [9] 100% | [10] 116%

Cc1ccc(OCCOCCOCCOCCOCCOc2ccc(C)n(O)c2=S)c(=S)n1O
active: [2] 6.73% | [5] 3.62% | [9] -0.0239%
inactive: [1] 14.1% | [3] 21.5% | [4] 10.5% | [6] 34.3% | [7] 25.8% | [8] 13.2% | [10] 10.4%

Nc1c(Br)cc2c(c1Br)Cc1cc([N+](=O)[O-])ccc1-2
inactive: [1] 81.3% | [2] 69% | [3] 98.4% | [4] 90.3% | [5] 83.2% | [6] 84.8% | [7] 97% | [8] 86.8% | [9] 109% | [10] 109%

O=C(O)CCCCCCCCCCN1C(=O)/C(=C2/C(=O)N(CC(=O)O)c3ccc(Br)cc32)SC1=S
inactive: [1] 92.8% | [2] 98.1% | [3] 97% | [4] 102% | [5] 105% | [6] 80.7% | [7] 90.1% | [8] 92% | [9] 54.7% | [10] 110%

COC(=O)/C=C1/SC(=Nc2ccc(F)cc2)N(CCc2c[nH]c3ccc(O)cc23)C1=O
inactive: [1] 62.2% | [2] 62.5% | [3] 92.1% | [4] 27.6% | [5] 25.3% | [6] 40.2% | [7] 23.6% | [8] 69.5% | [9] 40.6% | [10] 78.2%
